# Most compounds without a hit are left out; they make up all but 6% or so of the library.
# D3 antag: antagonists of human D3 dopamine receptor | D3R cells, DiscoveRx beta-arrestin luminescence, antagonist mode; active compounds read low | max response, negative = inhibition, % | hit rate 2.5% among 360,000; in the data active means max response below about -50%; further: on the % scale 0 is the no-effect control and ±100 the full control effect
# Target sequence (P35462 whole entry, looked up): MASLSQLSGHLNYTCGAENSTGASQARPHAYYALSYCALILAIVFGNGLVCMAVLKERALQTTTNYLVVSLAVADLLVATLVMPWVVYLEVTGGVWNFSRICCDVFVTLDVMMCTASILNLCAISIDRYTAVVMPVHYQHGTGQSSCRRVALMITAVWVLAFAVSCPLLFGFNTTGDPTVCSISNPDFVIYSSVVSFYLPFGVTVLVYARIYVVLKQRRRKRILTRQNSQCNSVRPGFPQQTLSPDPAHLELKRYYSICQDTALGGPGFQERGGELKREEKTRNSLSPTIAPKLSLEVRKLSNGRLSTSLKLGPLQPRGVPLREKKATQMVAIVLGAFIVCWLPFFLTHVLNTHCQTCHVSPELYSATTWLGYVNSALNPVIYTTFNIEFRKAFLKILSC
#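 Cells plated overnight at 1500 cells/well, then exposed to library compounds with dopamine controls for 90 minutes at 37 degrees C. DiscoveRx reagent added for 30–60 minutes at room temperature; luminescence read, quantitative HTS format.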
# D1 PAM: human D1 dopamine receptor positive modulation; potentiation, % at 10 µM; hit rate 0.036% among 360,000; AID 504651; HEK293 TREx D1 cells, calcium flux, dopamine EC20 potentiation; in the data active means potentiation above about 30%; further: 0% is about no effect
# D1 antagonist: blocks dopamine activation of the human D1 receptor | HEK293 TREx D1 cells, calcium flux, dopamine EC80; active compounds read low | hit rate 3.2% among 360,000 | P21728 | activity change, negative = inhibition, % at 10 µM; in the data active means activity change below about -30%; further: on the % scale 0 is the no-effect control and ±100 the full control effect
#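 Using tetracycline-induced force-coupled D1 Hek293 cells and a calcium dye, signals were followed for 180 s after compound, then for 180 s after EC80 dopamine, to detect inhibitors.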
# D1 agonist: agonists of human D1 dopamine receptor; P21728; HEK293 T-REx D1 cells, calcium flux, agonist mode; activation, % at 2 µM; hit rate 1% among 360,000; in the data active means activation above about 30%; further: 0% is about no effect
#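 Agonism was scored from calcium flux recorded over 180 s (1 read/s) after pintool compound addition, following a 10-cycle baseline. Cells were inducible force-coupled HEK293 TREx D1, plated overnight at 30 C and loaded with no-wash calcium dye.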
# DRD3 agonist: activates the human D3 dopamine receptor; P35462; D3R DiscoveRx beta-arrestin cells, luminescence, 90 min; max activation, %; hit rate 0.58% among 410,000; AID 652048; in the data active means max activation above about 30%; further: 0% is about no effect
#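 Cells at 1500/well, incubated overnight, then treated with pinned compounds (dopamine as control) for 90 min at 37 degrees C. DiscoveRx reagent added for 30 - 60 minutes at room temperature; luminescence read.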
# * = called active by the depositor; ? = inconclusive; . = no result shown; ! = not confirmed by another sample.
SMILES,D3 antag,D1 PAM,D1 antagonist,D1 agonist,DRD3 agonist
COc1ccc(CCNC(=O)C2CCN(Cc3nc(-c4ccc(OC)c(OC)c4)oc3C)CC2)cc1OC,.,0,10,2,6
CN(C)S(=O)(=O)Oc1cccc(C(=O)Nc2ccc(Cl)c(Cl)c2)c1,-53*,-4,-27,11,5
CC1(C)c2ssc(=S)c2-c2ccccc2N1C(=O)c1ccco1,-21,-1,3,6,-5
Cc1ccc(C23CC4CC(CC(C(=O)N5CCN(C)CC5)(C4)C2)C3)cc1,-55*,2,-15,11,-20
Cc1nn(C)c(C(=O)NNC(=S)NCc2ccccc2)c1Cl,-4,-6,-32*,6,-1
CC(=O)Nc1ccc(-n2cnnn2)cc1,-8,0,9,2,2
COc1ccc(CCNC(=O)c2ccc(OCC(=O)N3CCOCC3)c(OC)c2)cc1OC,-11,1,-42*,3,-19
N#Cc1c(NC(=S)NC(=O)c2ccccc2)sc2c1CCN(CCc1ccccc1)C2,.,-4,-5,48*,.
CCN1CCN(CCCNC(=O)c2cc3c(=O)n(C)c4ccccc4c3s2)CC1,.,-2,7,3,-4
Cc1cc(C)cc(NC(=O)C(=O)NCC(c2ccc3c(c2)OCO3)N2CCN(C)CC2)c1 (configuration not stated),.,-4,8,26,-10
COc1cc(OC)cc(-c2nc3nc(C)c(CCC(=O)Nc4ccc(C)c(C)c4)c(C)n3n2)c1,.,-3,-57*,3,-18
COc1ccc(-c2nn(CCC#N)cc2C(=O)Nc2cccc(C(=O)O)c2)cc1OC,-28,-5,-36*,2,3
COc1ccc2nc(N(Cc3cccnc3)C(=O)c3ccc(Cl)cc3)sc2c1,.,-4,.,5,60*
Fc1ccccc1OCCCCN1CCCCC1,-81*,-6,-9,4,-19
Cc1ccccc1C(=O)OCCN(C)Cc1ccccc1,-70*,-4,.,4,-14
O=S(=O)(c1ccc(Br)cc1Cl)N1CCN(CCO)CC1,-8,-6,-6,3,-11
CCOC(=O)/C=C/C(=O)Nc1nccs1,-20,-5,0,3,-8
O=[N+]([O-])c1cc(Cl)c(O)c2ncccc12,-20,-2,1,3,0
CCCc1[nH]n(-c2ccc([N+](=O)[O-])cc2)c(=O)c1C=NCCc1c[nH]c2ccccc12,11,-2,-17,4,7
O=C(c1ccoc1)N1CCCC(N2CCN(c3ccc(F)cc3)CC2)C1 (configuration not stated),-3,-5,-6,0,9
N/C(Cc1cccc2ccccc12)=N\O,19,2,-13,2,30*
CC(C)(C)CN1C(N)=NC[C@@H]1Cc1ccc(O)cc1,0,0,-45*,2,-10
CC(C)Oc1ccc(CNC(=O)C(C)n2ccc3cc(S(=O)(=O)N4CCCCCC4)ccc32)cc1 (configuration not stated),.,-1,-4,4,8
CCC(C)(C)NC(=O)C(c1ccc(C)cc1)N(Cc1cccnc1)C(=O)c1csnn1 (configuration not stated),12,-25,-63*,-1,1
O=C(COC(=O)CCc1c[nH]c2ccccc12)Nc1ccccc1,?,-8,-9,2,0
SMILES,D3 antag,D1 PAM,D1 antagonist,D1 agonist,DRD3 agonist
O=c1c2c3c(sc2n(CCN2CCCC2)c(=O)n1Cc1ccco1)CCCCC3,-64*,-6,13,4,-10
CC1CCN(c2nc(-c3cccnc3)nc3scc(-c4ccccc4)c23)CC1,50,-4,0,1,1
Cc1nn(C(=O)COc2ccc(Cl)cc2)c(C)c1Sc1ccccc1,.,-4,-37*,12,-13
O=C(OCCOc1ccc(F)cc1)c1ccc(S(=O)(=O)N2CCCC2)cc1,-13,-5,-16,21,-2
COc1cc2[nH]c(-c3ccc(C)cc3)cc(=O)c2cc1OC,-112*,-2,17,-3,-68
Cc1cc(C)c(Nc2cc(S(=O)(=O)O)c(N)c3c2C(=O)c2ccccc2C3=O)c(C)c1,-27,-2,-15,40*,-4
COC(=O)c1ccc(OCC(O)CN2C(=O)c3ccccc3S2(=O)=O)cc1 (configuration not stated),-9,-2,-40*,6,5
O=C(O)c1cc(Br)ccc1NS(=O)(=O)c1cccc2nsnc12,16,-4,-2,1,6
C#CCOCCOCCOCCNc1nc(N2CCN(C(=O)CCCCCCCCCCNC(=O)[C@H](CCCCN)n3cc(CCO)nn3)CC2)nc(N2CCN(C(=O)CCCCCCCCCCNC(=O)[C@H](CCCCN)n3cc(C[C@@H](C)CC)nn3)CC2)n1,0,13,30,70*,0
COC(=O)C1=C(C)NC(COC(N)=O)=C(C(=O)OC(C)C)C1c1cccc(Cl)c1Cl (configuration not stated),.,.,.,.,2
CCOc1ccc(NC(=O)CN2CCN(c3ccccc3C)CC2)cc1S(=O)(=O)N1CCCC1,-62*,-6,2,1,-24
CC1CCCN(CCCNC(=O)c2ccc3c(c2)N(Cc2cccc(Cl)c2)C(=O)c2ccccc2S3=O)C1 (configuration not stated),-117*,.,.,.,-10
COc1cccc(NC(=O)CCS(=O)(=O)c2ccc3c(c2)oc(=O)n3C)c1,1,2,-30*!,3,5
CN1CCN(c2ccccc2NS(=O)(=O)c2ccc3c(c2)CCN3C(=O)C2CCC2)CC1,-52*,.,.,.,-12
C/C=C(\C)C(=O)NCCN1C2=NC[C@H](Cc3ccccc3)N2C[C@H]1Cc1ccc(O)cc1,3,-3,0,3,-14
Cc1cc(Cl)ccc1OC(C)C(=O)NN=C1CCCCCC1 (configuration not stated),-17,.,-31*,1,-4
COC(=O)c1ccc2[nH]c(CO)c(-c3ccccc3)c2c1,0,-2,-9,8,-2
C#CCN(C[C@@H]1[C@@H](OC(=O)Nc2cccs2)[C@@H](OC(=O)Nc2cccs2)Cn2c(=O)ccc(=O)n21)S(=O)(=O)c1ccc(C)cc1,-4,.,.,.,-2
CCc1ccc(CNCc2c(C(=O)O)c(C)n(Cc3c(F)cccc3Cl)c2C)cc1,.,4,34,-1,-20
O=C1CCC(=O)N1CO,.,.,.,.,14
CC(C)CCN(C(=O)Cc1ccccc1F)c1c(N)n(Cc2ccccc2)c(=O)[nH]c1=O,-14,-3,-55*,1,-4
COc1ccc(Cl)cc1N1C(=O)C2CCCN2C1c1sccc1C (configuration not stated),-63*,-5,-5,3,-2
Cc1c(C(=O)N2CCCC(C(F)(F)F)C2)oc2ccccc12 (configuration not stated),9,-5,4,2,-12
O=C(Nc1nnc(SCc2ccc(F)cc2)s1)c1ccc2ncsc2c1,11,-1,-17,6,7
CC(OC(=O)c1ccc2c(=O)n3c(nc2c1)CCCCC3)C(=O)Nc1ccc(F)cc1Cl (configuration not stated),6,-4,-37*,0,3
c1ccc(CNc2ncnc3ccccc23)cc1,22,-2,-2,-2,33*!
Cc1cc2oc(C(=O)Nc3cccc(-c4nc5ccccc5o4)c3)c(C)c2cc1C,.,-1,-4,54*,-5
